Bioassay records from PubChem.
EWS-Fli block: inhibitors of EWS/Fli oncoprotein transcriptional activity. A673 NR0B1-luciferase reporter, viability-normalised. 0.67% of 350,000 active. AID 651661. inhibition, % at 12.6 µM;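 active = mean inhibition of at least 50% after viability correction, with every replicate also passing that limit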;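 also: firefly luciferase signal divided by Alamar Blue viability fluorescence both relative to DMSO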
LGR2 antag: inhibitors of bursicon-induced Drosophila LGR2 receptor cAMP signaling. inhibition, % at 9.99 µM. HEK293 LGR2, CRE-luciferase, bursicon-stimulated, 4 h. 0.35% of 380,000 active. AID 720647;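 active = drop in luminescence signal, shown as inhibition above about 50% in the replicate tests, limit read from the data, passing the limit was not always enough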;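 also: agonist challenge used bursicon conditioned medium at about half maximal strength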
LMP1 NFkB inh: Epstein-Barr LMP1 NF-kappaB reporter inhibition | 0.69% of 350,000 active | inhibition, % at 12.5 µM | LMP1-induced NF-kappaB luciferase reporter cells, luminescence | AID 504558; in the data active = inhibition above about 41%;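 also: 0% = neutral control wells and 100% = reference inhibitor control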
PAX8 reporter: PAX8 transcriptional activity inhibition | inhibition, % at 12.6 µM | 1.2% of 360,000 active | RMG-I TPO-luciferase reporter, SteadyGlo, 24 h;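 active = mean replicate inhibition at least 60% with every replicate also reaching 60%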;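 also: luciferase light reporting Pax8 driven TPO promoter activity; plate controls were median of neutral control wells for no effect and mitoxantrone controls for full effect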
TROY signal inh: blocks TROY-dependent signaling in reporter cells; AID 1347056; 0.98% of 360,000 active; Q293 LMP1-TROYcd NF-kB luciferase reporter, 4 h; inhibition, % at 10 µM;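 active = compounds whose plate-normalised and pattern-corrected inhibition of the luciferase reporter signal at the single screening dose is 50% or more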
TWEAK Fn14 block: inhibitors of TWEAK-Fn14 interaction signaling. inhibition, % at 10 µM. TWEAK-stimulated Fn14 reporter cells, luciferase luminescence, 8 h. 2% of 360,000 active; in the data active = inhibition above about 50%
Numbers without * were called inactive; . = no result given. Hits are enriched below; roughly 3.1% of the tested compounds scored in any of these assays.

SMILES | EWS-Fli block | LGR2 antag | LMP1 NFkB inh | PAX8 reporter | TROY signal inh | TWEAK Fn14 block
COc1cccc(-c2ccc3c(c2)[C@H]2[C@H](CCN2C(=O)NC2CCCC2)[C@H](CO)N3C)c1 | -13 | -68 | . | -15 | . | .
C[C@@H]1CCCCO[C@@H](CN(C)Cc2ccc(Cl)c(Cl)c2)[C@H](C)CN([C@@H](C)CO)C(=O)c2cc(NC(=O)Nc3ccccc3)ccc2O1 | 5 | -21 | . | 86* | . | .
CCCN1CCC(N2CCCC(C(=O)O)C2)CC1 (stereo not drawn) | -14 | -14 | 1 | 6 | 41 | 61*
CCCN(C)C[C@H]1OCCCC[C@@H](C)Oc2ccc(NS(=O)(=O)c3ccc(F)cc3)cc2C(=O)N([C@@H](C)CO)C[C@H]1C | 1 | 1 | . | 37 | . | .
CNC(=O)C[C@@H]1CC[C@H]2[C@H](COc3ccc(NC(=O)Nc4ccc(F)cc4)cc3C(=O)N2C)O1 | 0 | -2 | . | -37 | . | .
Nc1ccc(SC(F)(F)F)cc1 | 1 | 15 | -12 | -9 | 2 | -12
CCOC(=O)c1sc2nc(NC(=O)C(C)(C)C)sc2c1C | -139 | -38 | -55 | -142 | 68* | 65*
O=C([C@@H]1[C@@H](CO)[C@@H]2Cn3c(ccc(C4=CCCCC4)c3=O)[C@H]1N2)N1CCCCC1 | 6 | -1 | . | . | . | .
Cc1cccc(N(Cc2cc(=O)[nH]c3ccccc23)C(=O)CCl)c1 | 61* | 32 | 17 | 115* | 24 | 86*
O=C(Nc1ccc2oc(-c3ccccc3)nc2c1)c1cc(-n2cnnc2)ccc1Cl | -50 | 19 | -6 | -10 | -34 | 32
COC(=O)c1sccc1NC(=O)c1cc(-c2ccc(C)cc2)nc2ccccc12 | . | . | -1 | . | -13 | 98*
Cc1ccc(OC(F)F)c(NC(=O)Nc2cccc(C(F)(F)F)c2)c1 | 17 | 30 | 6 | . | 40 | 75*
CO[C@@H]1CN(C)C(=O)c2ccc(NC(=O)c3ccno3)cc2OC[C@H](C)N(C(=O)C2CCC2)C[C@@H]1C | -2 | . | . | -11 | . | .
O=C1Cc2ccccc2Sc2ccc(O)cc21 | 19 | 7 | -1 | 40 | 10 | 22
CCOC(=O)[C@]12CCC=C1N(Cc1cccc3ccccc13)C(=O)[C@H](CC(=O)NCc1ccc(OC)c(OC)c1)C2 | 20 | 34 | . | 43 | 34 | 61*
CCCNC(=O)Nc1ccc2c(c1)C(=O)N(C)[C@H]1CC[C@H](CC(=O)NCCCN(C)C)O[C@H]1CO2 | -48 | -12 | . | -46 | . | .
CC(=O)Nc1cccc(C(=O)/C=C/c2ccc(Br)cc2)c1 | 18 | 60* | 4 | 35 | 25 | 67*
CCc1cccc2c(C(=O)CN3C(=O)C(=O)N(C4CCCC4)C3=O)c[nH]c12 | -1 | -4 | 3 | -2 | 11 | 10
O=C(c1ccccn1)N1CC2(C1)[C@@H](c1ccccc1)[C@H](CO)N2Cc1ccc(Cl)cc1 | 2 | 11 | . | . | . | .
S=C(Nc1ccc(OCc2ccccc2)cc1)Nc1cccc(Cl)c1Cl | . | -26 | 74* | -13 | -23 | -8
Cc1ccc(NC(=S)Nc2ccc3cn[nH]c3c2)cc1C | . | -6 | -4 | -28 | -11 | -24
CN1C(=O)C(Cl)(Cl)C(=O)c2ccccc21 | . | . | -5 | . | 12 | 51*
C[C@@H]1CN([C@@H](C)CO)C(=O)Cc2cc(NS(=O)(=O)c3cccs3)ccc2O[C@H]1CN(C)CC1CC1 | -3 | -5 | . | . | . | .
C/C(=N\Nc1nc2ccccc2[nH]1)c1ccc(C)o1 | . | -75 | -20 | . | 14 | -4
CCNC(=O)C[C@H]1CC[C@@H]2[C@H](COc3ccc(NC(=O)c4ccc5c(c4)OCO5)cc3C(=O)N2C)O1 | -8 | -12 | . | 2 | . | .
SMILES | EWS-Fli block | LGR2 antag | LMP1 NFkB inh | PAX8 reporter | TROY signal inh | TWEAK Fn14 block
CCC(CC)COC(=O)C1=C(C)NC(=O)NC1c1cc(OC)ccc1OC (stereo not drawn) | 6 | 4 | 3 | -42 | -26 | 104*
C[C@@H]1CCCCO[C@H](CN(C)S(=O)(=O)c2ccc(F)cc2)[C@@H](C)CN([C@@H](C)CO)C(=O)c2cc(NC(=O)Nc3ccc(F)cc3)ccc2O1 | 5 | 5 | . | 62* | . | .
COc1ccc2c3c(n(C)c2c1)[C@H](CO)N(Cc1ccncc1)CC31CN(C(=O)C2CCC2)C1 | -5 | 7 | . | -12 | . | .
C[C@@H]1CCCCO[C@@H](CN(C)CC2CC2)[C@H](C)CN([C@H](C)CO)C(=O)c2cc(NC(=O)Cc3ccccc3)ccc2O1 | 24 | 14 | . | -19 | . | .
C[C@@H]1CCCCO[C@H](CN(C)C(=O)C2CCCCC2)[C@H](C)CN([C@@H](C)CO)C(=O)c2cc(NC(=O)Nc3ccc(C(F)(F)F)cc3)ccc2O1 | -9 | 4 | . | . | . | .
CO[C@@H]1CN(C)C(=O)c2ccc(NC(=O)C3CCOCC3)cc2OC[C@H](C)N(C)C[C@@H]1C | -2 | 17 | . | -8 | . | .
Cc1nn2cc(-c3ccccc3)nc2s1 | -8 | -6 | -1 | . | 9 | 57*
CCN1CCN(Cc2ccc(NC(=O)c3cc(NC(=O)c4cncc(-c5cccs5)c4)cc(OC)c3)cc2C(F)(F)F)CC1 | 64* | 30 | -7 | 51 | 8 | -64
